Test results published in PubChem BioAssay (EPA / NIEHS).
The source made the active and inactive calls. The calls were made as follows: active = hit-call score of the fitted dose curve at least 0.9, where 1 is the maximum; inactive = score below 0.9.

Experiments:
Conditions in all cases: actives raise or lower the signal
[1] = CEETOX_H295R_11DCORT: CeeTox H295R High-throughput Steroidogenesis Assay for 11-Deoxycortisol (11DCORT) (AID 2283432);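 as to AC50: 11-deoxycortisol secreted into the medium measured by LC-MS/MS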
Method in brief: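 Steroidogenesis in human H295R cells: 48 h chemical exposure after forskolin priming, 11-deoxycortisol measured by LC-MS/MS.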

[2] = CEETOX_H295R_OHPREG: CeeTox H295R High-throughput Steroidogenesis Assay for OH-Pregnenolone (OHPREG) (AID 2283434)
Method in brief: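 H295R cells pre-stimulated 48 h with 10 uM forskolin, then exposed 48 h to chemical in 0.1% DMSO. 17alpha-hydroxypregnenolone in medium quantified by MTBE extraction and HPLC-MS/MS; bidirectional fit versus DMSO, viability checked by MTT.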

[3] = CEETOX_H295R_OHPROG: CeeTox H295R High-throughput Steroidogenesis Assay for OH-Progesterone (OHPROG) (AID 2283435);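 as to AC50: human adrenal H295R cells primed 48 h with 10 µM forskolin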
Method in brief: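 H295R adrenal cells prestimulated 48 h with 10 uM forskolin, then exposed 48 h to chemical (0.1% DMSO final). 17alpha-hydroxyprogesterone in medium quantified by HPLC-MS/MS; bidirectional fit versus DMSO, with MTT viability measured in the same wells.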

[4] = CEETOX_H295R_ANDR: CeeTox H295R High-throughput Steroidogenesis Assay for Androstenedione (ANDR) (AID 2283436)
Method in brief: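 H295R cells, following OECD 456 with minor changes, exposed to chemicals for 48 h. Androstenedione in the medium was quantified by HPLC-MS/MS after MTBE extraction. Fitting was bidirectional versus DMSO; chemicals were diluted until MTT viability was ≥70%.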

[5] = CEETOX_H295R_CORTIC: CeeTox H295R High-throughput Steroidogenesis Assay for Corticosterone (CORTIC) (AID 2283437);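 also: corticosterone secreted into medium quantified by mass spectrometry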
Method in brief: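 H295R adrenal cells prestimulated 48 hours with 10 uM forskolin, then exposed 48 hours to chemical in 0.1% DMSO. Corticosterone in medium measured by HPLC-MS/MS after MTBE extraction; MTT viability in the same wells; bidirectional fit versus DMSO.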

[6] = CEETOX_H295R_DOC: CeeTox H295R High-throughput Steroidogenesis Assay for DOC (AID 2283439)
Method in brief: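 H295R cells prestimulated 48 h with 10 uM forskolin, then exposed 48 h to test chemical (0.1% DMSO final). Medium 11-deoxycorticosterone measured by HPLC-MS/MS after MTBE extraction; bidirectional fit vs DMSO, viability checked by MTT in same wells.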

[7] = CEETOX_H295R_ESTRADIOL: CeeTox H295R High-throughput Steroidogenesis Assay for Estradiol (AID 2283440);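 also: estradiol secreted into medium quantified by LC-MS/MS after dansyl derivatisation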
Method in brief: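 Readout is estradiol in conditioned medium, quantified by reverse-phase HPLC-MS/MS against a 7-point standard curve. Cells: H295R, forskolin-stimulated, then dosed 48 h in 0.1% DMSO; activity fitted in both directions relative to DMSO.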

[8] = CEETOX_H295R_ESTRONE: CeeTox H295R High-throughput Steroidogenesis Assay for Estrone (AID 2283441);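 also: estrone secreted into medium measured by LC-MS/MS after dansyl derivatization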
Method in brief: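 H295R cells prestimulated 48 h with 10 uM forskolin, then exposed 48 h to chemicals in 0.1% DMSO final; estrone in medium extracted with MTBE, dansyl-derivatized, quantified by HPLC-MS/MS; bidirectional fitting versus DMSO, viability by MTT.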

[9] = CEETOX_H295R_PROG: CeeTox H295R High-throughput Steroidogenesis Assay for Progesterone (PROG) (AID 2283442);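 as to AC50: human H295R adrenal cells primed with 10 µM forskolin before dosing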
Method in brief: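 Measured analyte is progesterone secreted by H295R cells at 48 h of chemical treatment, following 10 uM forskolin priming. Quantitation used HPLC-MS/MS against a 7-point standard curve; cytotoxicity was checked by MTT absorbance.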

[10] = CEETOX_H295R_TESTO: CeeTox H295R High-throughput Steroidogenesis Assay for Testosterone (TESTO) (AID 2283457)
Method in brief: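 Steroidogenesis in H295R cells following OECD 456 with minor changes; 48 h exposure. Medium testosterone by HPLC-MS/MS, DMSO as baseline, with MTT viability run in parallel.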

For `C=COCCCC`, the outcome [1] was “inactive”, the outcome [2] was “inactive” and the outcome [3] was “inactive”. The outcome [4] was “inactive”, the outcome [5] was “inactive” and the outcome [6] was “inactive”. The outcome [7] was “inactive”, the outcome [8] was “inactive” and the outcome [9] was “inactive”. For the same compound, the outcome [10] was “inactive”.
For `CCCCC/C=C\CCC=O`, the outcome [1] was “inactive”, the outcome [2] was “inactive” and the outcome [3] was “inactive”. For the same compound, the outcome [4] was “inactive”, the outcome [5] was “inactive” and the outcome [6] was “inactive”. The outcome [9] was “inactive” and the outcome [10] was “inactive”.
With `CO[Si](CCC1CCC2OC2C1)(OC)OC` (stereo not given) the outcome [1] was “inactive”, the outcome [2] was “inactive” and the outcome [3] was “inactive”. The outcome [4] was “inactive”, the outcome [5] was “inactive” and the outcome [6] was “inactive”. For the same compound, the outcome [9] was “inactive” and the outcome [10] was “inactive”.
With `C1=CCCC1` the outcome [1] was “inactive”, the outcome [4] was “inactive” and the outcome [5] was “inactive”. The outcome [6] was “inactive” and the outcome [10] was “inactive”.
For `Cc1ccc(C(C)c2ccc(C)c(C)c2)cc1C`, the outcome [1] was “inactive”, the AC50 [2] was 42.5 µM (active) and the AC50 [3] was 31.9 µM (active). The outcome [5] was “inactive”, the outcome [6] was “inactive” and the outcome [7] was “inactive”. The outcome [8] was “inactive” and the AC50 [9] was 40.9 µM (active).
In the case of `COc1ccc2nc(N)sc2c1`, the outcome [1] is reported as “inactive”, the outcome [2] is reported as “inactive” and the AC50 [3] is reported as 7.33 µM (active). For the same compound, the outcome [4] was “inactive”, the outcome [5] was “inactive” and the outcome [6] was “inactive”. The outcome [7] was “inactive”, the outcome [8] was “inactive” and the AC50 [9] was 22.4 µM (active). For the same compound, the outcome [10] was “inactive”.
In the case of `CCOC(=O)Cc1cccc2ccccc12`, the AC50 [1] is reported as 34.3 µM (active), the AC50 [2] is reported as 61.3 µM (active) and the AC50 [3] is reported as 40.1 µM (active). For the same compound, the outcome [5] was “inactive”, the AC50 [6] was 30.8 µM (active) and the outcome [7] was “inactive”. The outcome [8] was “inactive” and the AC50 [9] was 24.9 µM (active).
In the case of `S=C(NC1CCCCC1)NC1CCCCC1`, the outcome [1] is reported as “inactive”, the outcome [2] is reported as “inactive” and the outcome [3] is reported as “inactive”. For the same compound, the outcome [5] was “inactive”, the outcome [6] was “inactive” and the outcome [7] was “inactive”. The outcome [8] was “inactive” and the outcome [9] was “inactive”.
